Compounds with a hit are over-represented: about 6.9% of the library has one in this group of screens.
L3MBTL1 block: qHTS Assay for the Inhibitors of L3MBTL1 | Potency, µM (titrated, usually from 57.1 µM), inactives show at the top dose activity, negative = inhibition, hits mostly inhibitors | 230,000 tested, 0.66% active | AID 485360, 2010 | AlphaScreen L3MBTL1–H3K9me1 peptide binding | Lethal(3)malignant brain tumor-like protein 1 (Homo sapiens), Q9Y468; also: % is scaled to controls: 0 for no effect and ±100 for the full control effect; nearly all actives have a fitted effect of over 60% in size
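AlphaScreen assay: L3MBTL1 (50 nM final) was preincubated 30 min at room temperature with biotinylated H3(1-15)K9me1 peptide (75 nM final), then 30 min with library compounds; streptavidin donor and nickel chelate acceptor beads (10 ug/mL final) added, 30 min dark.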
PLK1 PBD block: qHTS for Inhibitors of PLK1-PDB (polo-like kinase 1 - polo-box domain): Primary Screen. AID 720504, 2013. 360,000 tested, 2.8% active. Potency, µM, for inactives: max response, negative = inhibition, usual class: inhibitors. Plk1 PBD binding of FITC phosphopeptide, fluorescence polarization; also: series mostly up to about 57 µM; % is scaled to controls: 0 for no effect and ±100 for the full control effect; nearly all actives have a fitted effect of over 65% in size
HP1b binding inh: HTS for Inhibitors of HP1-beta Chromodomain Interactions with Methylated Histone Tails; Chromobox protein homolog 1 (Homo sapiens), P83916; AlphaScreen HP1-beta / biotin-H3K9me3 peptide binding; Potency, µM (doses to about 114 µM), inactives show top-dose activity change, negative = inhibition, most hits filed as inhibitors; 390,000 tested, 0.56% active; AID 540317, 2011; also: nearly all actives have a fitted effect of over 70% in size
Target sequence (P83916 whole entry, looked up): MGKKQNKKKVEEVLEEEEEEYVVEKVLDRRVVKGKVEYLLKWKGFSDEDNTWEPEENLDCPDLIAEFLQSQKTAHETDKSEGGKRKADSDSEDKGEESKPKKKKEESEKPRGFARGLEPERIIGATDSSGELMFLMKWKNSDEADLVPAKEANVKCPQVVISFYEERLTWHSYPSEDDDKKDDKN
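Compound inhibition of the preformed complex between 50 nM HP1-beta and 50 nM biotinylated H3K9me3 peptide was read by AlphaScreen. Buffer was PBS pH 7.4 with 0.01% Tween-20. Incubations ran 30 min at room temperature, with 10 ug/mL donor/acceptor beads.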
VDR inh: Inhibitors of the vitamin D receptor (VDR): qHTS | 400,000 tested, 0.93% active | VDR-SRC2-3 peptide fluorescence polarization, 2 h | AID 504847, 2011 | Vitamin D3 receptor (Homo sapiens), P11473 | Potency, µM, for inactives: max response, negative = inhibition, actives largely listed as inhibitors; also: % is scaled to controls: 0 for no effect and ±100 for the full control effect
Target sequence (P11473 whole entry, looked up): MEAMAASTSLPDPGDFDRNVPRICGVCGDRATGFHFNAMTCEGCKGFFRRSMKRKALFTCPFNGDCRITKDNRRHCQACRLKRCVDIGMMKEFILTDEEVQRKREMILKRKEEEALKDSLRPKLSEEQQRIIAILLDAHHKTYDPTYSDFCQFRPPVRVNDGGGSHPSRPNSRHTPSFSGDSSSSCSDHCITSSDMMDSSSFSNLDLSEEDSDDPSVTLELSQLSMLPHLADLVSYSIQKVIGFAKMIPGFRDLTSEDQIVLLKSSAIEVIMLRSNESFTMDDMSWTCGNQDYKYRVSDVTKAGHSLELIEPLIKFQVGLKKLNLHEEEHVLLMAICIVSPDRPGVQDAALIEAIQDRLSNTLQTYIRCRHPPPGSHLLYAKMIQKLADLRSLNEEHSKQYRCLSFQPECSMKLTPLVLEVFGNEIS
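Fluorescence polarization assay measuring small-molecule disruption of VDR binding to the coregulator peptide SRC2-3. Compounds were pin-transferred (23 nl) into the reagent mix and incubated 2 h at room temperature before reading.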
BAZ2B inh: qHTS Assay for Inhibitors of BAZ2B; Potency, µM (titrated, usually from 114 µM), inactives show top-dose activity change, negative = inhibition, hits mostly inhibitors; AID 504333, 2011; 360,000 tested, 4.4% active; AlphaScreen BAZ2B-H3K14Ac peptide displacement; also: % is scaled to controls: 0 for no effect and ±100 for the full control effect; nearly all actives have a fitted effect of over 60% in size
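AlphaScreen displacement of biotin-H3(5-23)K14Ac peptide (50 nM final) from BAZ2B (50 nM final) in PBS pH 7.4, 0.01% Tween-20; complex preformed 30 min RT, then compounds (top 110 uM) 30 min RT, beads 20 min dark.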
JMJD2A Tudor inh: qHTS Assay for Inhibitors of JMJD2A-Tudor Domain; Potency, µM (doses to about 114 µM), inactives show top-dose activity change, negative = inhibition, actives largely listed as inhibitors; 390,000 tested, 4.4% active; AlphaScreen JMJD2A-Tudor / H3K4me3 peptide binding; also: % is scaled to controls: 0 for no effect and ±100 for the full control effect; nearly all actives have a fitted effect of over 50% in size
Starred values were filed as active, the others as inactive; ? = inconclusive; . = no result given; [ ] = another dose, or the depositor's remark. Calls follow the shape of the dose curve; as a rule, active = well fitted curve in the direction sought with a large enough effect; inconclusive = small, poorly fitted or top-dose-only effect, or another doubt; inactive = no such curve, though single readings can be large; an effect the other way counts as inactive or inconclusive. Potency is read from the fitted curve at half-maximal effect.

SMILES | L3MBTL1 block | PLK1 PBD block | HP1b binding inh | VDR inh | BAZ2B inh | JMJD2A Tudor inh
COc1ccc(C(=O)N2CCN(Cc3cc(=O)n4nc(-c5ccccc5C)sc4n3)CC2)cc1OC | . | . | 2%[57 µM] | 6% | -2% | -18%
CC(C)c1ccc(NC(=O)c2cccn2-c2nnc(N3CCCCC3)s2)cc1 | . | . | -14% | 2% | ? | -28%
COC(=O)[C@H]1[C@H]2C[C@@H]3c4[nH]c5cc(OC)ccc5c4CCN3C[C@H]2C[C@@H](OC(=O)c2ccc(N)cc2)[C@@H]1OC | . | 1% | -15% | 4% | 40µM* | ?
CCOc1ccc(N2CC(C(=O)OCC(=O)c3ccc(OC)cc3)CC2=O)cc1 (stereo not drawn) | . | 30µM* | 7% | ? | -12% | 56µM*
Cc1cccc(CN2CCN(C(=O)CCl)CC2)c1 | -1% | -2% | 7% | -11% | 0% | 4%
CCc1cc2c3c(c1)C(C)CC(C)(C)N3C(=O)/C2=C1\SC(=O)NC1=O (stereo not drawn) | ? | 30µM* | ? | 0% | ? | 50µM*
c1ccc2nc3c(nc2c1)c1ccccc1n3CCN1CCOCC1 | 9%[11.4 µM] | -12% | 49% | 7% | 16% | -7%
COc1ccc2ccccc2c1CNCc1ccc(C)cc1 | -8% | -7% | ? | 3% | ? | 22µM*
Clc1cccc(CN2CCN(c3ncccn3)CC2)c1Cl | 5% | -2% | ? | -23% | ? | 20µM*
COc1ccc(C(=O)N/N=C/c2cccc3cccnc23)cc1 | ? | -2% | 27% | 10% | 20µM* | 56µM*
CCOC(=O)C[n+]1c(C)sc2ccc(OC)cc21 | 1% | 27µM* | ? | ? | ? | 50µM*
S=c1[nH]c2cnccc2n1Cc1ccccc1 | . | ? | 11% | -4% | -18% | 18µM*
COc1ccc(N2CCN(c3ncnc4scc(-c5ccccc5)c34)CC2)cc1 | . | -1% | ? | 7% | 14µM* | 25µM*
COc1ccc(CCN(C)Cc2cccc3ccccc23)cc1OC | 2%[2.29 µM] | -11% | 36% | ? | -4% | -12%
CN[C@H]1C[C@H]2c3[nH]c4ccc(-c5cccc(C)c5)cc4c3CCN2C[C@H]1[C@H](C)O | . | -7% | . | . | . | .
Cc1ccc(NC(=O)CNC(=O)OCc2ccccc2)cc1C | 2% | ? | -3% | -23% | -4% | 56µM*
CCc1c(C#N)c(=O)[nH]c(=O)n1-c1ccccc1 | . | -10% | 24% | -5% | . | -6%
Cc1ccc(S(=O)(=O)Nc2cccc(S(=O)(=O)Nc3ccccc3C(=O)O)c2)c(C)c1 | -4% | -28% | 21% | 8% | . | -10%
O=C(c1ccc(Cl)c([N+](=O)[O-])c1)N1CCN(c2ccccn2)CC1 | -5% | 0% | 18% | -6% | -5% | -20%
COc1ccc(S(=O)(=O)N2CCN(C(=O)/C=C/c3ccco3)CC2)cc1 | -3% | -15% | 1% | -6% | -28% | -35%
Cc1cc(C)cc(NC(=O)C(NS(=O)(=O)c2cccc3nsnc23)c2ccccc2)c1 (stereo not drawn) | . | . | -8% | ? | . | ?
COCCn1nnnc1C(c1ccc(C)cc1)N1CCN(Cc2ccc3c(c2)OCO3)CC1 (stereo not drawn) | -8% | 24µM* | -10% | -11% | 1% | -12%[11.4 µM]
O=C(O)/C=C\C(=O)Nc1ccc(N2CCN(c3ccc(Cl)cc3)CC2)cc1 | ? | -5% | -2% | ? | ? | -34%
COc1ccc(OC)c2[nH]c(C(=O)N3CCC(C(=O)O)CC3)cc12 | . | -10% | 33% | -18% | 1% | -8%
COc1cc(NC(C)CCCN)c2ncccc2c1 (stereo not drawn) | -10% | -23% | -6% | -10% | 56µM* | ?
SMILES | L3MBTL1 block | PLK1 PBD block | HP1b binding inh | VDR inh | BAZ2B inh | JMJD2A Tudor inh
CCN1C(=O)S/C(=C/c2c(OCc3ccc(C(=O)O)cc3)ccc3ccccc23)C1=O | -5% | 38µM* | -4% | ? | ? | ?
Cc1ccc(S(=O)ONc2cccc(NOS(=O)c3ccc(C)cc3)c2)cc1 (stereo not drawn) | . | -7% | . | . | . | .
CCOC(=O)c1c2c3c(cccc3n(C)c1=O)C(=O)c1ccccc1-2 | 0%[2.29 µM] | -10% | -1% | 2% | ? | ?
O=C(NCc1ccccc1)C1Cc2c(-c3ccc4c(c3)OCO4)ccnc2O1 (stereo not drawn) | . | 1% | . | . | . | .
CC1CCN(C(=O)COC(=O)c2ccccc2NCCO)CC1 | . | -11% | . | . | . | .
O=C(O)c1cccc(Cn2c(Cl)c(/C=N/Nc3ccccc3)sc2=O)c1 | . | ? | 1% | ? | 25µM* | ?
CN(C)c1ccc(C(CNS(=O)(=O)c2ccc(F)cc2)N2CCc3ccccc32)cc1 (stereo not drawn) | . | . | ? | 4% | 10µM* | 20µM*
COCCCNC(=O)C(C)N1c2cccc3cccc(c23)S1(=O)=O (stereo not drawn) | 1% | 11µM* | 3% | 71µM* | -24% | ?
CCc1ccccc1NC(=O)CSC1=C(C#N)C(c2ccc(O)c(OC)c2)C2=C(CCCC2=O)N1 (stereo not drawn) | 23%[11.4 µM] | 11µM* | -27% | -13% | -34% | -18%[11.4 µM]
Clc1cccc(CN2CCSCC2)c1 | -3%[2.29 µM] | 7% | ? | -3% | ? | 22µM*
Cn1c(=O)c2c(nc(SCc3cccnc3)n2Cc2ccccc2)n(C)c1=O | 13% | -20% | 22% | -3% | -8% | 35µM*
Cc1nc2c(-c3ccccc3)c(C)nn2c(C)c1CCC(=O)NCc1ccc(F)cc1 | . | . | 38% | -13% | 1% | 6%
Cc1[nH][nH]c(=O)c1C(c1ccc(F)cc1)c1c(C)[nH][nH]c1=O | 4%[2.29 µM] | ? | 17% | -19% | -2% | 4%
Cc1ccc(CNC(=O)Cc2coc3cc(C)cc(C)c23)cc1 | . | . | 56% | 13% | 2% | -10%
COc1cccc(Cc2n[nH]c(=S)n2Cc2ccco2)c1 | -3% | -12% | -7% | 9% | -32% | 14µM*
CCCC[C@]12Cc3ccccc3[C@H](O1)C1=C(O2)C(=O)c2ccccc2C1=O | . | . | . | . | 5%[22.9 µM] | .
Cc1ccc(C(=O)Nc2nc(-c3ccco3)c(-c3ccco3)s2)o1 | ? | -30% | 50µM* | ? | 20µM* | ?
CC1(C)C(=O)C=CC(=O)C(C)(C)C(=O)C=CC(=O)C(C)(C)C2=CC=C(O2)C(C)(C)C(=O)C=CC1=O | . | 6µM* | 36% | ? | . | -10%

Screens from PubChem BioAssay.
